Many of the other results were omitted from the sample, so hits are more common in it than they were.
Pf Dd2 growth = blocks in vitro growth of P. falciparum Dd2; P. falciparum Dd2 growth, SYBR Green, 72 h; actives 4.3% (n = 120,000); Potency, µM (highest dose often 28.9 µM), for the others: top-dose activity, negative = inhibition, most hits filed as inhibitors; active means well fitted inhibition curve with a large enough effect;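 further: plate controls were DMSO vehicle for no effect and reference drug for full effect; nearly all actives have a fitted effect of over 65% in size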
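Readout: SYBR Green fluorescence, 485 nm excitation, 535 nm emission, after ~16 h lysis at 37C. Before that, Dd2-infected red cells (2.5% hematocrit) grew 72 h with compound, 29 uM top final concentration.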
The depositor's hits bear a star; i = inactive; [ ] = another dose, or the depositor's remark. Potency means the concentration at half of the fitted maximal effect.

SMILES	Pf Dd2 growth
COc1cccc(C(=O)Nc2ccc3c(N4CCOCC4)ncnc3c2)c1	-17.3%
COc1ccc(-c2cc3c(cn2)CN(Cc2ccccc2)CCN3)cc1OC	11.2µM*
Cc1ccc(CNC(=O)N2CCCN(C)c3ccccc32)cc1	-1.4%
O=C(Cn1cnnn1)N1C[C@@H](COCC2CC2)[C@H](c2ccncc2)C1	43.3%
COc1ccc(OC2CN(Cc3ccc(NC(C)=O)cc3)C2)cc1	-2.6%
O=c1[nH]c(C2CCCN(Cc3ccccc3C(F)(F)F)C2)nn1-c1ccccc1 (centres undefined)	i
CCOC(=O)C1CCCN(C(=O)C2CCN(c3nnc(C)c4c(C)n(-c5ccccc5)nc34)CC2)C1 (centres undefined)	10µM*
COCCN1CC(CO)C2(CCN(C(=O)COc3ccccc3)CC2)C1 (centres undefined)	-18.9%
CCN(CC)[C@H]1[C@@H]2OC[C@@H](O2)[C@@H](NCc2ccc(N(C)C)cc2)[C@@H]1O	i
CCN(CC)c1ccc(C2C(C(N)=O)=C(C)Nc3ncnn32)cc1 (centres undefined)	33.3%
COc1ccccc1NC(=O)N1CCc2cc(OC)c(OC)cc2C1CNC(=O)CC(C)C (centres undefined)	i
COc1cc(NC(=O)C2CCN(C(=O)c3ncn4c3COC(c3ccccc3)C4)CC2)cc(OC)c1 (centres undefined)	-15.0%
Cc1ccc(C(=O)Nc2ccc3c(N4CCCCC4)ncnc3c2)cc1F	6.31µM*
CC1=C(C(N)=O)C(c2ccc(F)cc2)n2nc(-c3ccc(N(C)C)cc3)nc2N1 (centres undefined)	10µM*
Cc1noc(C)c1S(=O)(=O)N[C@@H]1C[C@H](Cn2cc(-c3cccnc3)nn2)[C@@H](O)[C@H]1O	-21.6%
COc1ccccc1NC(=O)Cn1c(=O)n(-c2ccc(F)cc2)c(=O)c2c1cc(C)n2C	i
CCNC(=O)O[C@@H]1CC[C@]2(C)C(CC[C@@H](O)[C@H]2CC(=O)NCc2ccc(F)cc2)[C@]1(C)CO (some centres undefined)	-5.3%
Cc1ccc(CN(C)C2CCc3ccccc32)cc1 (centres undefined)	i
CCN(CC)c1ccc(C(=O)N2CCC(c3c[nH]c4ccccc34)(c3c[nH]c4ccccc34)CC2)cc1	3.98µM*
CCC(=O)Nc1cccc(OCC(=O)NCc2sc(C)nc2CC)c1	-1.2%
CNC(=O)c1cc[nH]c1C1CCCN(C(=O)c2ccc(C)[nH]c2=O)C1 (centres undefined)	1.5%
COCCN1C(=O)CS(=O)(=O)C12CCN(C(=O)c1ccccc1C)CC2	-5.3%
COc1ccccc1-c1ccc2ncc(Nc3cccc(O)c3)n2n1	12.6µM*
CC(C)NC(=O)c1nc(-c2ccsc2)c2ccccn12	2.1%[44.1 µM]
COc1ccc(NC(=O)C2(Cc3ccccc3)CCCCC(=O)N2)c(OC)c1 (centres undefined)	i
SMILES	Pf Dd2 growth
Cc1ccc(-c2ccc(=O)n(C(C)C(=O)Nc3ccccc3Cl)n2)cc1C (centres undefined)	9.1%
COCCC(=O)N[C@H]1CC[C@]2(C)CC[C@@H]([C@H](C)C(=O)NC(C)(C)C)[C@H](O)[C@H]2[C@@H]1C	-13.6%[44.1 µM]
O=C(c1ccccc1F)N1CCC2(CC1)C(=NC1CCCC1)NC(=O)N2c1cc(F)cc(F)c1	-5.1%
CCCNC(=O)O[C@@H]1CC[C@]2(C)[C@H](CC[C@@H](O)[C@H]2CC(=O)N2CCCCC2)[C@]1(C)CO	i
Cn1cnc([S+](=O)([O-])N2CCC(c3nnc4n3C(C(=O)O)CC4)CC2)c1 (centres undefined)	24.3%
Cc1ccc(NC(=O)CN2C(=O)CC(c3ccc(F)cc3)=Nc3ccccc32)cc1F	-28.4%
Cc1cccc(C(=O)N2C[C@@H](CO)[C@H](N(C)C)C2)n1	29.2%
COc1ccccc1-c1cc([C@H]2CN3CC[C@H]2C[C@@H]3COC(=O)Nc2ccccc2)nc(C)n1	i
CCOc1ccc(C(=O)N2CC(c3nnc(C(C)C)o3)C3(CCOCC3)C2)cc1 (centres undefined)	i
COc1ccc(CNC(=O)CCc2nc3cccnc3n2Cc2ccc(OC)cc2)cc1	-3.7%
O=C(O)CC1COCCN1C(=O)c1cc(-n2cccn2)ccc1Cl (centres undefined)	18.3%
O=C(COc1ccccc1)N1CCC2(CC1)CN(Cc1ccccc1)CC2CO (centres undefined)	5.01µM*
COc1cc2c(cc1OC)C(COc1ccc3c(C)cc(=O)oc3c1)N(C(=O)CC(C)C)CC2 (centres undefined)	11.2µM*
COCC1CN(C(=O)c2ccc(C)s2)CC12CCOCC2 (centres undefined)	27.8%
COc1ccc(CN2CCNc3cc(-c4ccnc(C)c4)ncc3C2)cc1O	-4.2%[44.1 µM]
Cc1c(Cl)cccc1NC(=O)N1CCC(Oc2ncccc2C(=O)N2CCOCC2)C1 (centres undefined)	21.0%
CCOc1ccc(CCNC(=O)c2ccc3c(c2)N(Cc2ccccc2)C(=O)c2ccccc2S3=O)cc1OCC (centres undefined)	i
Cc1ccc(CN2C(=O)OC(c3cccc(NC(=O)c4cccs4)c3)C2C(=O)NCC(C)C)cc1 (centres undefined)	-15.8%
CC1(C(=O)O)CCN(C(=O)c2ccc3c(c2)OC(F)(F)O3)CC1	34.4%
O=C(O)C1(c2ccccc2)CCN(S(=O)(=O)c2cccc(C(F)(F)F)c2)CC1	5.9%
COCC(=O)NC[C@H]1C[C@@H]2CCN1C[C@@H]2c1cc(-c2ccccc2OC)nc(C)n1	i
Cc1cc(=O)[nH]c(NCCNc2nccc(-c3cccnc3)n2)n1	0.3%
COc1ccc(NC(=O)c2sc3nc4c(cc3c2N)CCCCCC4)c(OC)c1	-12.6%
COc1ccc(C(=O)NC2CCN(c3cc(-c4ccc(F)cc4)[nH]n3)C2)c(C)c1 (centres undefined)	i
CCN(CC)c1cc(CCC(=O)NCc2ccc(Cl)cc2)ccn1	5.01µM*
SMILES	Pf Dd2 growth
Cc1cnc(-c2ccccc2)n1C1CCN(C(=O)c2ccco2)CC1	i
CN1CCC(C(=O)N2Cc3ccccc3CC3(CCCCN3CC3CCNCC3)C2)CC1 (centres undefined)	17.7%
Cc1cc(C(=O)N2CCCCCCNC(=O)[C@@H]3C[C@@H](c4nc(-c5cccnc5)no4)C[C@@H]32)n(C)n1	-6.0%
Cc1ccc(C(=O)N2CCN(c3cc(-c4cccs4)[nH]n3)CC2)c(C)c1	i
COC(=O)C(C)Sc1ncnc2c1c(-c1ccccc1)cn2-c1ccc(F)cc1 (centres undefined)	5.62µM*
COc1cc2c(cc1OC)C(COc1ccccc1OC)N(C(=O)c1ccc(S(=O)(=O)N(C)C)cc1)CC2 (centres undefined)	i
CC(C)(C)c1coc([C@@H]2COCCN2Cc2cccc(C#N)c2)n1	i
COc1ccc(CCNc2ncnc3c2c(-c2ccccc2)cn3-c2ccc(Cl)cc2)cc1OC	i
CC1Cc2cc(S(=O)(=O)NCc3ccccc3)ccc2N1C(=O)C1CCC1 (centres undefined)	3.55µM*
COc1ccc(CC(=O)N2CC[C@@H](CC(=O)O)[C@@H](CCN(CCN3CCOCC3)c3ccccc3)C2)cc1	i
CCn1cc(S(=O)(=O)N2C[C@@H](Oc3cccnc3)C[C@H]2C(=O)NC)cn1	9.9%
COc1ccc(S(=O)(=O)N2Cc3ccccc3CC2C(=O)Nc2cc(Cl)ccc2Cl)cc1 (centres undefined)	10µM*
COc1ccc(C(=O)NC2CCN(c3cc(-c4ccccc4)[nH]n3)CC2)c(C)c1	i
CC(=O)NC[C@@H]1C=C(C)[C@H](Cc2nc3ccccc3[nH]2)C[C@H]1C(C)C	-23.8%[44.1 µM]
CN1CCN(c2nc3c(c(=O)[nH]2)CCN(Cc2ccccc2F)CC3)CC1	12.1%[5.79 µM]
CC(C)NC(=O)NC1CC2(CCN(C(=O)c3ccccc3)CC2)c2ccccc21 (centres undefined)	-22.3%
COc1ccc2c(c1)C1(CCN(S(=O)(=O)c3cccc(Cl)c3)C1)C(=O)N2C (centres undefined)	11.2µM*
COCCOCc1nc(C2CCN(C(=O)Nc3ccc(OC)c(OC)c3)CC2)no1	6.2%
CC(C)N1C[C@H](C(=O)N2CCC(Cc3ccccc3)CC2)[C@H](C(=O)O)C1	-11.6%

Source: PubChem BioAssay (National Center for Advancing Translational Sciences (NCATS))
